Where “and” joins values, the source holds several entries; their conditions need not be identical. Identical values can stand only once. Records with an inconclusive call do not appear. Calls of active or inactive are those of the source. Unless noted, calls come from the whole dose curve; as a rule, active = well fitted curve in the direction sought with a large enough effect; inconclusive = small, poorly fitted or top-dose-only effect, or another doubt; inactive = no such curve, though single readings can be large; an effect the other way counts as inactive or inconclusive.
What was measured:
[1] = Drug repurposing screens with cells derived from glioblastoma tumor samples (AID 1345199); conditions: GBM patient neurospheres viability, ATP luminescence, 48 h; note: nearly all actives have a fitted effect of over 40% in size; note: potency is the fitted concentration of half-maximal effect; for activity, negative = cell killing: % is set by controls: 0 for no effect and ±100 for the full control effect
Outline: (§1)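 Four patient lines of CD133+ GBM neurospheres were screened at several concentrations; hits were retested in those lines plus three slower-growing GBM lines, using 48-hour treatment and ATP-based viability.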

astro = control astrocytes; experiment: as above; conditions: viability, ATP luminescence, 48 h; series mostly up to 45.9 µM
Outline: as §1

[2] = target: Nuclear receptor subfamily 1 group I member 2 (Rattus norvegicus) (UniProt Q9R1A7); experiment: qHTS assay for small molecule activators of the rat pregnane X receptor (rPXR) signaling pathway (AID 651751; call rule not given here; note: 0% is about no effect); conditions: rPXR reporter cells, luciferase (One-Glo), 24 h
[3] = qHTS assay for small molecule activators of the human pregnane X receptor (PXR) signaling pathway (AID 720659; call rule not given here; note: 0% is about no effect); conditions: DPX-2 HepG2 CYP3A4-luciferase, 24 h; series mostly up to 92.3 µM
[4] = qHTS assay to identify inhibitors of the type 1 interferon - major histocompatibility complex class I in skeletal muscle: Counter screen cell viability and HiBit confirmation (AID 1347412); conditions: iHSKM muscle cells + IFN-b, HiBiT or CellTiter-Glo, 24 h; Potency: HiBiT; Viability, at 45.9 µM (top of the series); note: % is set by controls: 0 for no effect and ±100 for the full control effect; nearly all actives have a fitted effect of over 60% in size
Outline: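 Luminescence read-out: Nano-Glo HiBiT lytic signal from C-terminally HiBiT-tagged HLA-B in CRISPR-edited human myoblasts, plus CellTiter Glo ATP as viability counter screen. IFN-beta 4.0 ng/ml; 24 hrs treatment at 37 C, 5% CO2.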

[5] = at 46.1 µM (top of the series), tumour line C
[6] = at 45.9 µM (top of the series), tumour line D
[7] = at 45.9 µM (top of the series), tumour line B

Chain of Nuclear receptor subfamily 1 group I member 2 (Rattus norvegicus) (Q9R1A7 whole entry, looked up): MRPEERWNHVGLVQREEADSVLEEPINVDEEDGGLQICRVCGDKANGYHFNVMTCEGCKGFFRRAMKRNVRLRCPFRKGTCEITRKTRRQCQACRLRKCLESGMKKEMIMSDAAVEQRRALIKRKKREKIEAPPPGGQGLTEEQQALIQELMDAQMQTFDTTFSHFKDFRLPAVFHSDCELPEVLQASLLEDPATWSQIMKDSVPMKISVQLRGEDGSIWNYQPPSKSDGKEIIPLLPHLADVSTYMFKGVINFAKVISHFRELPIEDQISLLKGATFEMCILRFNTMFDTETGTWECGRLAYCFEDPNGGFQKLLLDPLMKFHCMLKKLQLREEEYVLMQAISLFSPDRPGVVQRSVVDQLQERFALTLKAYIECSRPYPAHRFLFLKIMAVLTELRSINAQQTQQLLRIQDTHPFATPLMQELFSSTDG

c1ccc(C2(N3CCCC3)CCCCC2)cc1
inactive: activity, negative = cell killing [1, 5] -27.4% | Potency (astro)
active: Potency ([1]; tumour line A) 11.2 µM

[O]=[Cr](=[O])([OH])[O][Cr](=[O])(=[O])[OH]
inactive: activity, negative = cell killing [1, 6] -3.21% | activity, negative = cell killing [1, 5] -22.8% and -5.59% | Potency (astro)

CCCCCCCCOC(=O)c1ccccc1C(=O)OCCCCCCCC
inactive: activity, negative = cell killing [1, 7] -18% | activity, negative = cell killing [1, 6] 6.99% | activity, negative = cell killing [1, 5] -8.6% | Potency (astro) | max response [2] -1.02% and 3.16% | outcome [3]

COCC(C)N(C(=O)CCl)c1c(C)csc1C (stereo not drawn)
inactive: activity, negative = cell killing [1, 7] -13.4% | activity, negative = cell killing [1, 6] -11.3% | activity, negative = cell killing [1, 5] -13.3% | Potency (astro) | max response [2] 2.96%

O=[N+]([O-])C(Br)(CO)CO
active: Potency ([1]; tumour line A) 35.5 µM | Potency (astro) 22.4 µM
inactive: activity, negative = cell killing [1, 5] -7.96% | outcome [3]

NCC(O)c1cccc(O)c1 (stereo not drawn)
inactive: activity, negative = cell killing [1, 7] -9.47% | activity, negative = cell killing [1, 6] -16.5% | activity, negative = cell killing [1, 5] -10.7% | Potency (astro)

C[N+]1([O-])[C@@H]2CC(OC(=O)[C@H](CO)c3ccccc3)C[C@H]1[C@@H]1O[C@@H]12 (stereo partly drawn)
inactive: Potency (astro)

ClC1=C(Cl)[C@]2(Cl)[C@@H]3[C@H]4C[C@H]([C@@H]5O[C@H]45)[C@@H]3[C@@]1(Cl)C2(Cl)Cl
inactive: activity, negative = cell killing [1, 7] -22% | Potency (astro)
active: Potency ([1]; tumour line A) 11.2 µM

O=C(OCCN1CCCCC1)C(O)(c1ccccc1)c1ccccc1
inactive: activity, negative = cell killing [1, 7] -11.1% | activity, negative = cell killing [1, 6] -8.82% | activity, negative = cell killing [1, 5] -26.9% | Potency (astro)

CC(Cc1ccccc1)NC=O (stereo not drawn)
inactive: activity, negative = cell killing [1, 7] -10.4% | activity, negative = cell killing [1, 6] 2.52% | activity, negative = cell killing [1, 5] -28.9% | Potency (astro)

O=[N+]([O-])c1ccc(F)c([N+](=O)[O-])c1
active: Potency ([1]; tumour line A) 20 µM | Potency ([1]; tumour line C) 14.6 µM
inactive: activity, negative = cell killing [1, 7] -29.6% | outcome [3]

S=C=S
inactive: activity, negative = cell killing [1, 7] -6.17% | activity, negative = cell killing [1, 6] -16.5% | activity, negative = cell killing [1, 5] -10.7% | Potency (astro) | max response [2] -0.686% | outcome [3]

OC(c1ccccc1)(c1ccccc1)C1CN2CCC1CC2 (stereo not drawn)
active: Potency ([1]; tumour line A) 12.6 µM
inactive: activity, negative = cell killing [1, 7] -13.1% | Potency (astro)

CCC(=O)O[C@@](Cc1ccccc1)(c1ccccc1)[C@@H](C)CN(C)C
inactive: activity, negative = cell killing ([1]; at 20 µM (top of the series), tumour line C) 2.51% | activity, negative = cell killing ([1]; at 21.2 µM (top of the series), tumour line B) -6.39% | activity, negative = cell killing ([1]; at 21.2 µM (top of the series), tumour line D) -21.4% | Potency (astro)

CC(=O)O[C@H]1CC[C@H]2[C@@H]3CCC4=CC(=O)CCC4=C3C=C[C@]12C
inactive: activity, negative = cell killing [1, 7] -12.7% | activity, negative = cell killing [1, 6] -6.7% | activity, negative = cell killing [1, 5] -16.1% | Potency (astro)

O=C(O)C(Cl)(Cl)Cl
inactive: activity, negative = cell killing [1, 7] -5.78% | activity, negative = cell killing [1, 6] 4.24% | activity, negative = cell killing [1, 5] 3.74% | Potency (astro) | max response [2] 6.71% and 3.85% | outcome [3]

N#CC1(N2CCCCC2)CCCCC1
inactive: activity, negative = cell killing [1, 7] -11.3% | activity, negative = cell killing [1, 6] -14.5% | activity, negative = cell killing [1, 5] -18% | Potency (astro)

N#CN
inactive: activity, negative = cell killing [1, 7] -13.5% | activity, negative = cell killing [1, 6] -4.31% | activity, negative = cell killing [1, 5] -5.37% | Potency (astro) | max response [2] 6.95% | outcome [3]

CN1CCCC(=C(c2cccs2)c2cccs2)C1
inactive: activity, negative = cell killing [1, 7] -10.4% | activity, negative = cell killing [1, 6] -24.1% | Potency (astro)

O=C(NCNC(=O)NC1C(=O)NC(=O)N1CO)NC1C(=O)NC(=O)N1CO (stereo not drawn)
inactive: activity, negative = cell killing [1, 7] -11.9% | activity, negative = cell killing [1, 6] 3.73% | activity, negative = cell killing [1, 5] -7.65% | Potency (astro)

CCN1C[C@]2(COC)[C@H](O)C[C@H](OC)[C@@]34[C@@H]5C[C@@]6(O)[C@H](OC(=O)c7ccccc7)[C@@H]5[C@@](OC(C)=O)([C@@H]([C@H](OC)[C@H]23)[C@@H]14)[C@@H](O)[C@@H]6OC
inactive: activity, negative = cell killing [1, 7] -6.48% | activity, negative = cell killing [1, 6] -4.25% | activity, negative = cell killing [1, 5] 8.16% | Potency (astro)

C=CCN=C=S
inactive: activity, negative = cell killing [1, 7] -6.51% | activity, negative = cell killing [1, 6] -10.4% | activity, negative = cell killing [1, 5] 6.26% | Potency (astro) | max response [2] 3.71% | outcome [3]

Cc1cccc(C(C)c2cnc[nH]2)c1C (stereo not drawn)
inactive: activity, negative = cell killing [1, 7] -17.4% | activity, negative = cell killing [1, 6] 6.82% | activity, negative = cell killing [1, 5] -27% | Potency (astro)

CCC/C=C/C=C/C(=O)O[C@H]1/C(=C/C(=O)OC)C[C@H]2C[C@H]([C@@H](C)O)OC(=O)C[C@H](O)C[C@@H]3C[C@H](OC(C)=O)C(C)(C)[C@](O)(C[C@@H]4C/C(=C/C(=O)OC)C[C@H](/C=C/C(C)(C)[C@]1(O)O2)O4)O3
inactive: activity, negative = cell killing [1, 7] -7.48% | activity, negative = cell killing [1, 6] -24.1% | Potency (astro)

CCOP(=O)(OCC)O/C(=C/Cl)c1ccc(Cl)cc1Cl
active: Potency ([1]; tumour line A) 12.6 µM
inactive: activity, negative = cell killing [1, 7] -17.8% | activity, negative = cell killing [1, 6] -23.4% | Potency (astro)

C/C(=C\c1csc(C)n1)[C@@H]1C[C@@H]2O[C@]2(C)CCC[C@H](C)[C@H](O)[C@@H](C)C(=O)C(C)(C)[C@@H](O)CC(=O)O1
inactive: activity, negative = cell killing [1, 7] -25.2% | activity, negative = cell killing [1, 6] -19.9% | Potency [4]

C=CC[C@]1(O)CC[C@H]2[C@@H]3CCC4=CCCC[C@@H]4[C@H]3CC[C@@]21C
active: Potency ([1]; tumour line A) 12.6 µM
inactive: activity, negative = cell killing [1, 5] -3.65% | Potency (astro)

Reference: PubChem BioAssay (NCATS)
